Several values for one entry are separate records, joined by “and”; a condition that tells them apart may be missing. Equal entries are not always repeated. Unmarked numbers belong to inactive results. Inconclusive results are not listed. Entries that show only a call come without a potency. Activity calls are given as the source filed them. Unless noted, calls come from the whole dose curve; as a rule, active = well fitted curve in the direction sought with a large enough effect in the repeat runs; inconclusive = weak or mixed curves; inactive = no such curve, though single readings can be large; an effect the other way counts as inactive or inconclusive.
Experiments:
[1] = A CellTox Green Cytotoxicity Assay to monitor cytotoxicity in HEK293 cells - 32 hour (AID 1224881); note: nearly all actives have a fitted effect of over 40% in size
In short: (§1)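 Nonlytic real-time cytotoxicity: HEK293 + CellTox Green reagent plated, 5 h preincubation, pintool compound addition (23 nL in DMSO), 37 C for 40 h, fluorescence measured at successive time points.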

[2] = A CellTox Green Cytotoxicity Assay to monitor cytotoxicity in HepG2 cells - 32 hour (AID 1224883); note: nearly all actives have a fitted effect of over 50% in size; note: potency is the fitted concentration of half-maximal effect
In short: (§2)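 Read-out is fluorescence of a cyanine dye excluded from live cells that stains DNA of dead HepG2 cells, with signal proportional to cytotoxicity. Plates were read at 0, 8, 16, 24, 32 and 40 h after compound addition.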

[3] = qHTS RealTime-Glo MT Cell Viability Assay in HepG2 cells - 16 hour (AID 1224885); note: nearly all actives have a fitted effect of over 50% in size
In short: (§3)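 HepG2 cells were seeded at 600 cells/well together with NanoLuc luciferase and a cell-permeant prosubstrate, preincubated 5 h at 37 C/5% CO2, then pin-dosed with compounds in DMSO. Nonlytic luminescence from viable cells was read at each time point.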

[4] = qHTS RealTime-Glo MT Cell Viability Assay in HEK293 cells - 24 hour (AID 1224886); note: nearly all actives have a fitted effect of over 50% in size; note: potency is the fitted concentration of half-maximal effect
In short: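 HEK293 cells were seeded at 600 cells/well together with NanoLuc luciferase and cell-permeant prosubstrate, preincubated 5 h at 37 C/5% CO2, then given compound in DMSO by pintool. Luminescence from viable-cell prosubstrate reduction was read repeatedly over 40 h.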

[5] = qHTS RealTime-Glo MT Cell Viability Assay in HEK293 cells - 8 hour (AID 1224887); note: nearly all actives have a fitted effect of over 50% in size; note: potency is the fitted concentration of half-maximal effect
In short: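 Cells were seeded together with NanoLuc luciferase and a prosubstrate that viable cells reduce to a luciferase substrate. After a 5 h incubation at 37 C/5% CO2, compounds were added and luminescence was measured repeatedly during 40 h of treatment.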

[6] = A CellTox Green Cytotoxicity Assay to monitor cytotoxicity in HEK293 cells - 16 hour (AID 1224888); note: nearly all actives have a fitted effect of over 35% in size
In short: as §1

[7] = qHTS RealTime-Glo MT Cell Viability Assay in HepG2 cells - 0 hour (AID 1224889); note: nearly all actives have a fitted effect of over 50% in size
In short: as §3

[8] = A CellTox Green Cytotoxicity Assay to monitor cytotoxicity in HepG2 cells - 8 hour (AID 1224890); note: nearly all actives have a fitted effect of over 45% in size
In short: as §2

[9] = qHTS assay to identify small molecule antagonists of the estrogen receptor alpha (ER-alpha) signaling pathway using the BG1 cell line in the presence of 0.1 nM 17-beta-estradiol - cell viability counter screen (AID 1259241); note: nearly all actives have a fitted effect of over 40% in size; note: potency is the fitted concentration of half-maximal effect
In short: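 The cell line endogenously expresses full-length ER-alpha and carries four EREs driving luciferase. Cells are cultured 5 days hormone-free, treated 22 hr with compounds and 0.1 nM estradiol, then viability is read by fluorescence.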

[10] = qHTS assay to identify small molecule antagonists of the androgen receptor (AR) signaling pathway using the MDA cell line in the presence of 0.5 nM R1881 - cell viability counter screen (AID 1259242); note: nearly all actives have a fitted effect of over 45% in size
In short: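 Counter screen for cytotoxicity run in the same wells as the AR antagonist reporter screen: MDA-kb2 cells were treated 16 hr with test compounds and 0.5 nM R1881, then live-cell protease activity was measured by fluorescence.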

[11] = qHTS assay to identify small molecule HDAC inhibitors (AID 1259364); note: nearly all actives have a fitted effect of over 45% in size; note: potency is the fitted concentration of half-maximal effect
In short: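 Luminescence from a cell-permeant luminogenic class I/II HDAC substrate reports endogenous deacetylase activity in intact HCT-116 cells treated with compounds for 2 h.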

[12] = qHTS assay to identify small molecule HDAC inhibitors - cell viability counter screen (AID 1259365)
In short: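 Viability readout: CellTiter-Glo luminescence. Wild-type HCT-116 cells, 2hr compound treatment following overnight attachment at 37 C.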

[13] = qHTS assay to identify small molecule agonists of the sonic hedgehog signaling (Shh) pathway - cell viability counter screen (AID 1259366); note: nearly all actives have a fitted effect of over 50% in size; note: potency is the fitted concentration of half-maximal effect
In short: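 Viability measured fluorometrically (CellTiter-Fluor, 1hr, 37C) in 3T3 Gli1-Luc reporter cells after 23hr compound exposure within a 24hr incubation at 37C/5% CO2.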

[14] = qHTS assay to identify small molecule antagonists of the sonic hedgehog signaling (Shh) pathway - cell viability counter screen (AID 1259367); note: nearly all actives have a fitted effect of over 55% in size; note: potency is the fitted concentration of half-maximal effect
In short: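 Seed 3T3 Gli1-Luc cells at 2,000 per well; incubate 4 hr; add compound in DMSO, then conditioned medium; incubate at 37C with 5% CO2; add CellTiter-Fluor after 23 hr; read fluorescence 1 hr later.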

[15] = qHTS assay to identify small molecule agonists of the sonic hedgehog signaling (Shh) pathway (AID 1259368; calls by dose curve; note: nearly all actives have a fitted effect of over 15% in size; note: potency is the fitted concentration of half-maximal effect)
In short: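 3T3Gli1-Luc (NIH/3T3 clone, stable Gli1-Luc); 4 hr pre-incubation, then cpd in DMSO 24 hr, 37 C/5% CO2; luciferase reagent 30 min RT; luminescence.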

[16] = A CellTox Green Cytotoxicity Assay to monitor cytotoxicity in HepG2 cells - 0 hour (AID 1224882); note: nearly all actives have a fitted effect of over 35% in size
In short: as §2

[17] = target: Estrogen receptor (Homo sapiens) (UniProt P03372); assay: qHTS assay to identify small molecule antagonists of the estrogen receptor alpha (ER-alpha) signaling pathway using the BG1 cell line in the presence of 0.1 nM 17-beta-estradiol (AID 1259244); note: nearly all actives have a fitted effect of over 50% in size; note: potency is the fitted concentration of half-maximal effect
In short: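 Cells: VM7Luc4E2, endogenous ER-alpha, 4x ERE-luc stable. Pre-culture 5 d, phenol red-free, charcoal-stripped FBS. Plated 24 h, compound + E2 0.1 nM final, 22 h 37C/5% CO2. Readout ONE-Glo luminescence.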

[18] = A CellTox Green Cytotoxicity Assay to monitor cytotoxicity in HEK293 cells - 8 hour (AID 1224884); note: nearly all actives have a fitted effect of over 35% in size
In short: as §1

[19] = qHTS assay to identify small molecule phospholipidosis (PLD) inducers (AID 1259344; active = well fitted curve in the direction sought with a large enough effect; an effect the other way counts as inactive or inconclusive)
In short: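 Quantitative HTS in HepG2: compound plus LipidTOX Red dye for 24 h, paraformaldehyde fixation with Hoechst 33342, widefield high-content imaging; amiodarone as positive and DMSO as negative control.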

[20] = target: Androgen receptor (Homo sapiens) (UniProt P10275); assay: qHTS assay to identify small molecule antagonists of the androgen receptor (AR) signaling pathway using the MDA cell line in the presence of 0.5 nM R1881 (AID 1259243)
In short: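 Luciferase luminescence is the read-out: compounds are tested for suppressing 0.5 nM R1881-driven MMTV reporter activity in MDA-kb2 cells after 16 hr at 37C.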

Chain of Estrogen receptor (Homo sapiens) (P03372 whole entry, looked up): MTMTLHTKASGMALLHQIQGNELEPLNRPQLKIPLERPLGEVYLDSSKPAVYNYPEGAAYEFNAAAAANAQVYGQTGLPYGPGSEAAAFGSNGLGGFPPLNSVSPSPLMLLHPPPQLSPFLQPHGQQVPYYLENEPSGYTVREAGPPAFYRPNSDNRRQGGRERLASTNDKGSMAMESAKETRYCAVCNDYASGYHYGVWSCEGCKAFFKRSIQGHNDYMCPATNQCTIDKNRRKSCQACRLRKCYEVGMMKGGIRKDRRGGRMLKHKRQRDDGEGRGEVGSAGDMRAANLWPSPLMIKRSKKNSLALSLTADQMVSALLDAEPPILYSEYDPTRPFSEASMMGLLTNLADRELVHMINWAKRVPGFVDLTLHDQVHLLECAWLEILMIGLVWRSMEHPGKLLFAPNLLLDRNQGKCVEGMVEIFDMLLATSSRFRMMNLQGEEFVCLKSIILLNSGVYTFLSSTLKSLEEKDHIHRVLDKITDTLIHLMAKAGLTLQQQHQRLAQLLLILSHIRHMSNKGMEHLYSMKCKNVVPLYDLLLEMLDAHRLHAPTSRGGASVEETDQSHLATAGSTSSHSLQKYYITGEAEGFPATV
Chain of Androgen receptor (Homo sapiens) (P10275 whole entry, looked up): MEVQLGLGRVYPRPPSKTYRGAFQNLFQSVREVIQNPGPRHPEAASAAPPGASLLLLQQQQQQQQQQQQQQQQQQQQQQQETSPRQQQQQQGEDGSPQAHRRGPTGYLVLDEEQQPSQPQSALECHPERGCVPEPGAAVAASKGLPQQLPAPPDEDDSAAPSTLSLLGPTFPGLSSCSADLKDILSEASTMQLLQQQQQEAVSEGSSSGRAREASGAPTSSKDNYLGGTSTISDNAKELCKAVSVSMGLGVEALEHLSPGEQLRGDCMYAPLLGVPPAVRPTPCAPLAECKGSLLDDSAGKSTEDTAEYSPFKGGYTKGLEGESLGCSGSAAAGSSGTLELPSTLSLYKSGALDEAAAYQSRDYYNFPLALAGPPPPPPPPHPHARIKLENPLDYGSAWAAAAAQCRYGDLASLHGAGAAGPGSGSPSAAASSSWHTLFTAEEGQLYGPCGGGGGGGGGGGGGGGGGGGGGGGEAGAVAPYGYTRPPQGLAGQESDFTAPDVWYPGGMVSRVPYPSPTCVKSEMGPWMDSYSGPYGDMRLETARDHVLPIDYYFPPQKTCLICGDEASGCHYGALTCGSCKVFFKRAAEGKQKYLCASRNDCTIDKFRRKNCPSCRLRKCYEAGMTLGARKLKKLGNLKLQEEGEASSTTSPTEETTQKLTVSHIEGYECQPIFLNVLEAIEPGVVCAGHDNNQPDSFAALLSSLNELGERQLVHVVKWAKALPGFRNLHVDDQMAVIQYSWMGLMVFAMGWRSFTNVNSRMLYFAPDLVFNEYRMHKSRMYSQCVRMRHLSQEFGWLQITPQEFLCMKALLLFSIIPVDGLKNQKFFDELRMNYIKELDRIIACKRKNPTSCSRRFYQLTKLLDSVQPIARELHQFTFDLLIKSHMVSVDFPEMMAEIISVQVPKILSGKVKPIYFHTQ

Row | Compound | Potency [1] | Potency [2] | Potency [3] | Potency [4] | Potency [5] | Potency [6] | Potency [7] | Potency [8] | Potency [9] | Potency [10] | Potency [11] | Potency [12] | Potency [13] | Potency [14] | Potency [15] | Potency [16] | Potency [17] | Potency [18] | outcome [19] | Potency [20]
1 | CCC(C)Br (stereo not drawn) | inactive | inactive | inactive | inactive | inactive | inactive | inactive | inactive | inactive | inactive | inactive | inactive | inactive | inactive | inactive | – | – | – | – | –
2 | c1ccc(Nc2ccc(Nc3ccccc3)cc2)cc1 | – | inactive | inactive | 21.8 µM (active) | 15.4 µM (active) | – | inactive | inactive | inactive | inactive | inactive | inactive | – | inactive | – | inactive | – | – | – | –
3 | O=C(O)[C@H](O)[C@@H](O)C(=O)O | inactive | inactive | inactive | inactive | inactive | inactive | inactive | – | inactive | inactive | inactive | inactive | inactive | inactive | inactive | – | inactive | – | – | –
4 | Nc1ccccc1-c1ccccc1 | – | inactive | inactive | inactive | inactive | inactive | inactive | inactive | inactive | inactive | – | inactive | inactive | inactive | inactive | inactive | – | inactive | – | –
5 | Cc1cccc(Cc2cnc[nH]2)c1C | inactive | – | inactive | – | inactive | inactive | inactive | – | inactive | inactive | inactive | inactive | inactive | inactive | inactive | – | inactive | inactive | inactive | –
6 | CC(C)N(C(=O)CCl)c1ccccc1 | inactive | 49 µM (active) | – | 49 µM (active) | inactive | inactive | inactive | inactive | inactive | – | inactive | inactive | 68.6 µM (active) and 9.69 µM (active) | 30.6 µM (active) and 24.3 µM (active) | inactive | – | 27.3 µM (active) and 54.5 µM (active) | inactive | – | 19.3 µM (active)
7 | CC(=O)C(Cl)C(=O)N(C)C (stereo not drawn) | – | inactive | inactive | – | inactive | inactive | inactive | inactive | inactive | inactive | – | inactive | inactive | inactive | inactive | inactive | inactive | inactive | – | –
8 | O=NN(CCO)CCO | inactive | inactive | inactive | inactive | inactive | inactive | inactive | inactive | inactive | inactive | inactive | inactive | inactive | inactive | inactive | – | – | – | – | –
9 | CN(C)c1ccc(N)cc1 | – | inactive | – | 42.6 µM (active) | 24 µM (active) | inactive | inactive | – | 47.4 µM (active) | – | 23.7 µM (active) | – | 53.2 µM (active) | – | – | inactive | 29.9 µM (active) | inactive | – | –
10 | C[C@H]1[C@H](c2ccc(Cl)cc2)SC(=O)N1C(=O)NC1CCCCC1 | inactive | inactive | inactive | – | 38.9 µM (active) | inactive | inactive | inactive | inactive | – | inactive | inactive | inactive | inactive | inactive | – | 61.1 µM (active) | – | – | –
11 | CCC1(CC)C(=O)N=C(O)NC1=O | inactive | inactive | inactive | inactive | inactive | inactive | inactive | inactive | inactive | inactive | – | inactive | inactive | inactive | inactive | – | – | – | – | –
12 | c1csc(-c2ccc(-c3cccs3)s2)c1 | – | inactive | inactive | inactive | inactive | inactive | inactive | inactive | inactive | inactive | 5.45 µM (active) | inactive | inactive | inactive | 9.69 µM (active) | inactive | – | inactive | – | –

Reference: PubChem BioAssay (Tox21)
